The list is not random: actives were taken first. Their share in the collection is about 8.9%.
KB-V1 MDR tox: kills drug-selected multidrug resistant KB-V1 cells | KB-V1 MDR cells viability, CellTiter-Glo, 72 h | Potency, µM (highest dose often 46.1 µM), usual class: cytotoxic | hit rate 3.4% among 400,000; note: potency is the fitted concentration of half-maximal effect; % is set by controls: 0 for no effect and ±100 for the full control effect; nearly all actives have a fitted effect of over 60% in size
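KB-V1 MDR subline cells in DMEM (phenol-red free, 10% FBS) exposed to compounds in qHTS concentration series for 72 h at 37 degrees C. Viability read by CellTiter-Glo luminescence; concentration-effect curves fitted after normalization and correction.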
D3 ag: agonists of human D3 dopamine receptor; P35462; D3R DiscoveRx beta-arrestin cells, luminescence, 90 min; max activation, %; hit rate 0.58% among 410,000; AID 652048; in the data active = max activation above about 30%; note: 0% is about no effect
Target sequence (P35462 whole entry, looked up): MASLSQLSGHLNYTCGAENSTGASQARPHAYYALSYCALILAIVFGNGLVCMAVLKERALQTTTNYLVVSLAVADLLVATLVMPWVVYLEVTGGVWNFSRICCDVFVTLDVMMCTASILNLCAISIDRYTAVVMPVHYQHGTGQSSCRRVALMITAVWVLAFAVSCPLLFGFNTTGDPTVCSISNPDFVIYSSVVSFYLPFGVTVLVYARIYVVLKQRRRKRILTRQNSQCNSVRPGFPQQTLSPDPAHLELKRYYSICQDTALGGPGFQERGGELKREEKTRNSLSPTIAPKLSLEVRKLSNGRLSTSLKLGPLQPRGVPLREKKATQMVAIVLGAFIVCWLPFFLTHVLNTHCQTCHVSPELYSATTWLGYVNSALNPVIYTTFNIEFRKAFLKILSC
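Agonist-mode cell screen: cells plated at 1500/well and incubated overnight at 37 °C, then exposed to library compounds for 90 min at 37 °C. Detection reagent was added for 30–60 min at room temperature, and luminescence was read.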
SW480 rereplic: inducers of DNA re-replication in SW480 colon cancer cells; SW480 DNA re-replication, Hoechst DNA content imaging, 48 h; Potency, µM (top dose mostly 46.1 µM), inactives show at the highest dose re-replication activation, usual class: activators; hit rate 1.8% among 340,000; note: potency is the fitted concentration of half-maximal effect; % of control where 0% means no effect; nearly all actives have a fitted effect of over 55% in size
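Image-based DNA-content assay: after two days of treatment, nuclei were labelled with the DNA dye Hoechst and imaged, and hits were compounds raising the count of nuclei showing high fluorescence intensity.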
DRD3 antagonist: blocks the human D3 dopamine receptor; P35462; D3R cells, DiscoveRx beta-arrestin luminescence, antagonist mode; active compounds read low; max response, negative = inhibition, %; hit rate 2.5% among 360,000; AID 652054; in the data active = max response below about -50%; inconclusive = no clear call, values can overlap the other calls; note: % is set by controls: 0 for no effect and ±100 for the full control effect
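Cells plated overnight at 1500 cells/well, then exposed to library compounds with dopamine controls for 90 minutes at 37 degrees C. DiscoveRx reagent added for 30–60 minutes at room temperature; luminescence read, quantitative HTS format.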
MCF10A rereplic: induces DNA re-replication in MCF 10a normal breast cells. AID 624296. MCF 10A DNA re-replication, Hoechst nuclear intensity, 48 h. hit rate 2.9% among 350,000. Potency, µM (top dose mostly 46.1 µM), inactives show at the top dose activity, positive = re-replication, usual class: activators; note: potency is the fitted concentration of half-maximal effect; % of control where 0% means no effect; nearly all actives have a fitted effect of over 50% in size
KB-3-1 tox: KB-3-1 parental cell cytotoxicity | KB-3-1 viability, CellTiter-Glo ATP luminescence, 72 h | Potency, µM (titrated, usually from 46.1 µM), hits mostly cytotoxic | hit rate 1.4% among 400,000 | AID 1347075; note: potency is the fitted concentration of half-maximal effect; % is set by controls: 0 for no effect and ±100 for the full control effect; nearly all actives have a fitted effect of over 60% in size
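Here the drug-naive KB-3-1 line serves as comparator for MDR sub-line selectivity; cells received compound titrations, 72 h at 37 °C, then CellTiter-Glo readout.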
The depositor's hits bear a star; i = inactive; ? = inconclusive; . = not tested or not shown. Unless noted, calls come from the whole dose curve; as a rule, active = well fitted curve in the direction sought with a large enough effect; inconclusive = small, poorly fitted or top-dose-only effect, or another doubt; inactive = no such curve, though single readings can be large; an effect the other way counts as inactive or inconclusive.

SMILES	KB-V1 MDR tox	D3 ag	SW480 rereplic	DRD3 antagonist	MCF10A rereplic	KB-3-1 tox
Cc1ccc(OCCCn2cc(C#N)c3ccccc32)cc1	16µM*	2	?	19	-5%	?
CC(=O)Nc1ccc(S(=O)(=O)Nc2cccc(-c3ccc(N4CCCCCC4)nn3)c2)cc1	i	4	.	.	.	i
OC1CCN(c2cc(-c3ccccc3)nc3cc(-c4ccc(F)cc4)nn23)CC1	i	8	1%	-1	16%	i
CC1(c2ccc3ccccc3c2)NC(=O)N(CC(=O)N2CCN(Cc3ccc(C#N)cc3)CC2)C1=O (configuration not stated)	?	-2	?	-1	9%	i
CCOC(=O)C1=C(COC(=O)/C=C/c2ccc(OC)cc2OC)NC(=O)NC1C (configuration not stated)	6.5µM*	1	2%	53	2%	i
CCCCNC(=O)C1CC(c2ccc(C(F)(F)F)cc2)=NO1 (configuration not stated)	i	20	?	9	-57%	?
CN(C)CCNC(=O)Cn1ccc2cc(S(=O)(=O)N3CCCCCC3)ccc21	?	-16	-29%	-55*	0%	i
Cc1ccc(CN=C2Nc3ccccc3CS2)cc1	13µM*	-9	0%	-27	?	?
c1ccc(-n2nnnc2-c2cccc3ccccc23)cc1	.	-1	5.8µM*	16	23µM*	.
Cc1ccc(S(=O)(=O)Nc2cc(C(=O)NCCN3CCCC3)ccc2N2CCCCC2)cc1	?	-26	0%	-51*	14%	?
COc1cccc(CNC(=O)CCNS(=O)(=O)c2ccc3c(c2)CCCC(=O)N3)c1	i	-14	.	.	.	i
CC(=O)Nc1sc(/C(C#N)=C/c2ccc(Cl)c(Cl)c2)nc1-c1ccc(C)cc1	i	9	?	12	1.8µM*	i
Cc1ccc(OCC(=O)NCC(=O)OCc2cc(=O)n3nc(CC(C)C)sc3n2)cc1	i	-15	.	.	.	i
Cc1ccc(C(=O)N2CCc3cc(CNS(=O)(=O)c4cccs4)ccc32)cc1	.	5	.	.	.	.
COCCCNC(=O)c1sc2nc(C)c(C(=O)Nc3ccc(C)cc3C)c(-c3ccccc3Cl)c2c1N	i	5	.	.	.	i
CCN(CC)c1ccc(/C=N/n2nnnc2N)c(O)c1	?	-3	?	-5	?	16µM*
Nc1nc(Nc2ccccc2)nc(NC2CCCCC2)c1[N+](=O)[O-]	?	1	9.2µM*	-2	?	?
Cc1ccc(NC(=O)CCS(=O)(=O)c2ccc3c(c2)oc(=O)n3C)c(Br)c1	i	8	.	.	.	i
CN(CC(=O)Nc1c(Cl)cccc1Cl)C(=O)C1CCN(C(=O)Nc2ccccc2)CC1	i	5	-3%	1	0%	i
CC1CCCN(CCOCCSc2ccccc2)C1 (configuration not stated)	i	-12	?	-73*	?	i
O=C(CSc1cn(CCNC(=O)c2cccc(C(F)(F)F)c2)c2ccccc12)Nc1ccc2c(c1)OCCO2	i	11	.	.	.	?
COc1ccc(CCNC(=S)NC2CCN(Cc3ccccc3)CC2)cc1	?	-20	-3%	-83*	9%	i
c1ccc(Cc2noc(CN3CCN(CCOc4ccccc4)CC3)n2)cc1	i	16	6%	-53*	-4%	i
Cc1ccc(S(=O)(=O)NNC(=O)C2Cc3c(ccc4ccccc34)O2)cc1 (configuration not stated)	i	-3	-5%	10	7%	i
COc1ccccc1-c1nnc(NC(=O)C(C)C)s1	i	-2	-6%	-75*	-1%	i
SMILES	KB-V1 MDR tox	D3 ag	SW480 rereplic	DRD3 antagonist	MCF10A rereplic	KB-3-1 tox
O=C(C1CCC(Cn2c(=O)c3sccc3n(Cc3cccc(F)c3)c2=O)CC1)N1CCOCC1 (configuration not stated)	i	-5	.	.	.	i
COc1ccc(C2C(C#N)=C(N)Oc3c2ccc2cccnc32)cc1OC (configuration not stated)	i	-11	1.6µM*	-2	4.6µM*	2.6µM*
N#C/C(=C\c1ccccc1[N+](=O)[O-])C(=O)NC1CCCCC1	i	3	?	-4	?	?
CC(=O)Nc1nonc1-c1nnc(SCC(=O)Nc2cc(Cl)ccc2C)n1C	i	-10	.	.	.	i
CCOc1ccc(NC(=O)CN2CCSc3ccc(S(=O)(=O)N4CCCC4)cc32)cc1	10µM*	-7	.	.	.	?
COc1ccc(-c2cc3c(=O)n(CC(=O)Nc4ccc(Cl)cc4)ncn3n2)cc1	?	5	-1%	-13	11%	i
COc1ccc(-c2noc(N3CCC(C(=O)N4CCN(c5ccccn5)CC4)CC3)n2)cc1	5.8µM*	5	-8%	7	20%	i
CC1=NN(c2ccccc2)C(=O)C1N=Nc1ccc(N)cc1 (configuration not stated)	i	-15	1%	-60*	?	?
Cn1c(=O)c(Nc2ccc(Cl)cc2)c2c3c(cccc31)C(=O)c1ccccc1-2	i	-16	?	?	?	i
Cc1nc2ccccc2c(=O)n1-c1ccc(NC(=O)C(F)(F)F)cc1	i	-10	.	.	.	i
Cc1cc2c(cc1S(=O)(=O)CCC(=O)N1CCN(c3ccccc3)CC1)OCC(=O)N2	i	1	.	.	.	i
C=CCNC(=S)NNC(=O)c1cccn(Cc2ccc(Cl)c(Cl)c2)c1=O	16µM*	-38	24%	?	1%	?
CCOc1ccc(OCC(=O)NCCS(=O)(=O)N2CCN(c3ccccc3)CC2)cc1	i	-6	.	-11	.	i
C[C@H](CO)N1C[C@H](C)[C@H](CN(C)Cc2ccncc2)Oc2ncc(C#CC3CC3)cc2C1=O	i	2	.	-56*	.	i
COc1ccc(-c2nc(NC(=O)C3CCN(c4nc5ccccc5o4)CC3)sc2C)cc1	i	0	?	58	20%	26µM*
COc1ccc(NC(=O)CC2C(=O)N(C)C(=S)N2Cc2ccc3c(c2)OCO3)cc1 (configuration not stated)	15µM*	1	?	0	5%	i

High-throughput results from PubChem BioAssay.
